Source: PubChem BioAssay AID1508600 (Functional Genomics Laboratory (NCATS/FGL), 2020)
Screen size: about 53,000 sequences; about 3,700 (7%) were called active. This is one part of a sample in which actives are shown more often than they occur. A number with no mark means an inactive call.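 Rule for the calls: active = gene knockdowns whose robust z-score for IL-1 alpha signal is at least 2 or at most -2, so actives lie on both sides; inactive = the rest.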

assay: Components of the Cytosolic LPS Sensing Pathway: Gene Identification via Genome-wide siRNA Screen; details: RAW264.7 macrophages, IL-1a HTRF, actives lie on both sides, screened at 100 nM (by protocol), cells primed 5 h with Pam3CSK4 first;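 note: robust z of the log signal after scaling to non-targeting control siRNA wells of the plate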
Method in brief: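 RAW264.7; siRNA 100 nM final, RNAiMAX, 48h 37 degrees C; Pam3CSK4 5 h; LipidA + TransIT-TKO 24 h; IL-1a HTRF; CellTiter-Glo viability; robust z vs negative-control median.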

Sequence	z-score
GGAAUUAAACCAUUUCAGUTT against Zbtb44	1.28
GGAAGAAGACACAAAAAAUTT against Rcan3	3.53 (active)
CCUACCUAUUUAUCAAAGATT against Sgms1	0.977
GAAUUACACACAGGCCUGATT against Olfr1048	0.306
GGUAUUACAAGGUCAUAUCTT against Nol12	-0.357
UGGGAAGGUGCUCACUGAGTT against Dnph1	-2.53 (active)
CGACAACCACUUCAACUAUTT against Chn2	1.34
GGAGAAAGUGGACAGGGCUTT against Jph4	0.00563
GCCGACUGGUUAAAUACAUTT against Nme3	5.79 (active)
GGAAUGUCGAAUUGAUUGUTT against Klrb1b	0.524
GCAGCCUUCGUGAGUCUGUTT against Asb1	-0.666
AAAAAUGUCGGAUUCCCAATT against Adgrf3	-0.121
GCACCUUCCAUCGGAAUGCTT against Tyw5	-0.269
GGCCAAUGCACUGUGUUACTT against Tinag	1.25
GGCAAUGGUUCAGCAGUGGTT against Eef1e1	-0.564
GGGUCUGGUUCUGUAACCATT against Pou4f3	-1.94
CCUGGCAGAGCAUUAUCUATT against Tmem201	0.558
GGCCUUGAAGGAGAUGCUATT against Rell2	0.887
GGUUACAAAAGAACCAGAUTT against Pik3c2g	1.66
CGUAGACUUAACCUACAAATT against Dync2h1	1.88
CGGCAUGUCCUUCAUCGCUTT against Proser2	-2.89 (active)
GGCUUAUAUCUGAUUGAUGTT against Rom1	-1.17

Sequence	z-score
GGAGCUCUCAUCCUACUAUTT against Eif4ebp3	-0.0855
GGGCUUCACCCUCAUACAATT against Pirt	2.26 (active)
GCAUGACAGGAAACUCUCUTT against Olfr1308	-0.825
GCCCUUUCCGUCUGAAAUCTT against Hydin	2.06 (active)
GGUCCACUGAUUCUGAUAATT against Cyp4a31	1.79
GGUACCAUCACGUUGUGUATT against M6pr	-0.76
GGUCUUUGACAUUUUGAAUTT against Lrrk2	-0.295
GGCCUCUUCACUUAUGUAUTT against Inha	-0.22
GGAUUCAAAGCUUCCUUUATT against Eras	0.115
GCAUUUGAUGAAGACUCGATT against Barx2	0.467
GGUGUCUUUACGUCUCCCATT against Neto1	-2.56 (active)
CGCCACUGCUUUGAUUACUTT against Coa5	-1.51
GCCUUUCAUACAUUCAACATT against Olfr313	-1.49
GGAAUUGAAGGGUACUUAATT against Fam111a	-1.97
GGGAGAGACAGAAAGCUUUTT against Olfr213	1.61
GGCUGCUGUUAACAAGCUGTT against Wdr13	-2.41 (active)
CCAGAAUGGCGGGUAUUUGTT against Fbln5	2.14 (active)
CCAGAACGCGGAGCAAAUUTT against Sec63	2.13 (active)
GGCCAGACAUGUUGAAGAATT against Ssna1	-2.42 (active)
GGAUCAAUGCACCUUCCAATT against Gpr85	1.61
CGAGGAUGAGUUCAGUGAGTT against Pdcl3	-1.19
GGCGAGUUUAUAGAAGAAATT against Phf19	1.35

Sequence	z-score
GGAAGGCCAUUUCAACUAATT against Olfr1367	1.54
GGUGAUGGAAUACCAAAGGTT against Dnajc28	-0.736
GGAUUCAGGGAACAGCAAUTT against Ntrk3	-3.08 (active)
CGUGAUUGAAUCUCAGGAGTT against Spata24	-2.14 (active)
GGAAAAUCUGGAGUUCUUCTT against Npas1	1.3
CCCUAUAAGCAACUUAUGCTT against Tor1aip1	-0.115
GCCUAUCGUCCAGAUUAUCTT against Senp1	0.919
CCAUAGUUGAUGGAAGAUATT against Shld2	-0.847
GGAGAACCAGAUCCUGAUCTT against Mypop	0.511
GGAAAUCAGCUGAAUUACUTT against Dicer1	1.07
GGAAACAAAAGGAUUUCUGTT against Fbxl13	1.24
GGAGCCCUUGCUCUUUAACTT against Izumo1r	-2.23 (active)
GGACUCCUUCCACCACAAUTT against Aifm2	-0.2
CCCAGUACAGCCUUGUGGUTT against Med25	-2.02 (active)
CCAUUAAGAUCCGAAGUAUTT against Lrrc58	-0.36
GGAUUUUUAUGAUAGUGACTT against Slc4a1ap	-0.747
GGAUGACCUUGAAAGCAGUTT against Usp29	-0.677
GGUGCUUGAUUUUGUGCAGTT against Psmd13	-0.00516
GGAGCUUCCACAACUCAUATT against Esd	-0.456
GGAAAGUGCAUCAUAGACATT against Thrb	0.153
GGCAUGUAGGGUUUUGUUUTT against 9830163H01Rik	-0.605
GCACUCCACUCUUCCAUCATT against Cxcl16	0.35

Sequence	z-score
CCUAGUACUUCGAAGAAAGTT against Tmem255a	-2.62 (active)
GCGAAAGCAGGAUACUCCUTT against Mtmr11	1.01
CCUUAUGGAUUUAGCAUCATT against Lamb3	0.917
GGCUCUGUGACCAAGAUUUTT against Rtca	-1.48
GGUGACUGUCCUGAACUAUTT against Prr5l	1.7
GGAAACCGAAUUCCAAGGGTT against Ddx25	1.78
GCGUAAUUCCAGCAGAUGUTT against Mepe	1.74
GCGGAGGAGUUUUCUUCGATT against Susd4	0.93
GGUUAUUCUCAUUUCGGAUTT against Phospho1	1.53
GGACUUAUGGCAUUAGAAUTT against Nup88	-1.17
GGGUGGUUAGAACAGCCACTT against Prss16	-1.21
GCUCAUUGCACUUGCCAAGTT against Tcea2	-0.0377
CCGGGUCAUUAUCUAUCAATT against Puf60	-0.383
GGCAAUUCUGAAGAAACCATT against Ogn	-2.23 (active)
GGUAUCUUUAGGUUUCUGGTT against Vmn2r37	0.499
GGAAGUCAAGCAUAUUGCCTT against Sntb2	3.04 (active)
GGUACCUGAGUCCAUCUCATT against Sntb1	-0.219
GGGUGUACCUUAUGUAUUATT against Prpf4	1.03
GGCAGAAACGUGGACUAAATT against Mmp12	-1.29
GGGAAAACACAAAGAAGAATT against Angpt1	0.307
CCCUUGAAGAUGAAACCAGTT against Smarca5	-0.277
GCUGCUAAUAUCAAUAACGTT against Prf1	-0.809

Sequence	z-score
GGCGUAAACAUGGUGUGCATT against Taok3	-0.807
CCCAAUGAUCCUAACCAUUTT against Zfp459	-1.08
GGAAGGUGUCAAUAAAGAUTT against Lypd3	0.0184
GGAGCUGUAAAGGCUACAATT against Sulf2	4.14 (active)
UCUGCUCAACAUCGUCAAUTT against Sstr3	0.719
GGCAAUGCACUUAUAACUCTT against Olfr118	0.389
GGAGAAAUGCCAUUGCGUCTT against Wnt3	0.169
GGAUCACUUUGACCACAACTT against Rab31	1.43
GCUUGUUCACCCAGUUAUGTT against Hexdc	1.15
GGCCUUCUCUGACUUUCUGTT against Zfp324	-0.633
GCACAUUUUAGCCUAAUGGTT against Tpm3	-0.785
GGAUCCCAUUAGAAAGAAATT against Cbx2	0.316
GCUCCACCGAGAAAUUACUTT against Magt1	1.63
GCUACACCGUAACAUGCUATT against Zer1	2.19 (active)
GGGCUAUCGGUUGACAAAUTT against Riok2	1.67
GGUGGUUUGUGAUGAAAAUTT against Pabpc1	2.11 (active)
CCAAUUCACUUAGGAGCUGTT against Psma4	-2.1 (active)
GGUUUACUGGCCAAGAUGGTT against 4930579K19Rik	-0.327
GGGAAUAAAAAGGAUCACUTT against Rab39	1.27
CCAUUCUGAAUCUCUAAUCTT against Pigw	0.134
